Several values for one entry are separate records, joined by “and”; a condition that tells them apart may be missing. Equal entries are not always repeated. Results filed as inconclusive are left out. The source holds several records for some structures; these can differ, active in one and inactive in another. Activity calls are given as the source filed them. Calls follow the shape of the dose curve; as a rule, active = well fitted activation curve with a large enough effect; inconclusive = small, poorly fitted or top-dose-only effect, or effect the other way; inactive = flat fitted curve, though single readings scatter.

Pyruvate kinase PKM (Homo sapiens), sequence (P14618 whole entry, looked up, canonical isoform): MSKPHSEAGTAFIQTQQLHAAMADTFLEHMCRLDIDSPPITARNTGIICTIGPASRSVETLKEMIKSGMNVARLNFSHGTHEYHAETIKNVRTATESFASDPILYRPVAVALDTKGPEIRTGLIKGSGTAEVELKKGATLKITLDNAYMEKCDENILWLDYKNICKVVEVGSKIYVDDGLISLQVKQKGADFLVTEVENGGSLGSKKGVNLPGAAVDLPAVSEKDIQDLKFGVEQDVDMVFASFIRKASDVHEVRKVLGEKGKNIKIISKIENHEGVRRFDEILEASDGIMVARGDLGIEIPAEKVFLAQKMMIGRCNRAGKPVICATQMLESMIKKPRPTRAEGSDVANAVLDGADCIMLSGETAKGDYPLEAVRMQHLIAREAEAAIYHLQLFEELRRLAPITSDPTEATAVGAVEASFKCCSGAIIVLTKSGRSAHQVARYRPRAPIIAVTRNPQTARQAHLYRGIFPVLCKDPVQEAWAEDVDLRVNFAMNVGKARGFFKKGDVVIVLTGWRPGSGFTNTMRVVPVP

For the experiment, the target named is Pyruvate kinase PKM (Homo sapiens) (UniProt P14618). Put plainly: Secondary assay for Activators of Human Pyruvate Kinase M2 isoform. The settings on record: purified hPK-M2, LDH-coupled NADH fluorescence kinetic; series mostly up to 57.5 µM; activation: at the top concentration. The source says:
Confirmatory assay NIH Chemical Genomics Center [NCGC] Matthew G. Vander Heiden, M.D., Ph.D. [Harvard Medical School, 77 Avenue Louis Pasteur, Boston, MA 02115] NCGC Assay Overview: Human pyruvate kinase muscle 2 (hPK-M2)enzyme was supplied as a highly purified (>95% pure) preparation from Harvard Medical School and a secondary assay was used to evaluate compounds. This assay couples the formation of pyruvate from hPK-M2 using lactate dehydrogenase (LDH) and NADH. The depletion of NADH is followed in a fluorescent-based kinetic assay that follows the formation of pyruvate to lactate, as catalyzed LDH (described by Hannaert et al., 2002)1 Pyruvate kinase substrates, PEP and ADP, were present in the assay at 0.1 mM and 4 mM respectively. In this kinetic assay initial rates were determined by following the fluorescence of NADH depletion.
NCGC Assay Protocol Summary: Three uL of substrate mix (final concentration, 50 mM Tris-Cl pH 8.0, 200 mM KCl, 15 mM MgCl2, 0.1 mM PEP, 4.0 mM ADP, and 0.2 mM NADH) was dispensed into black-solid 1536 well plates. 23 nL of compounds were delivered by a pin tool and 1 uL of enzyme mix (final concentrations, 10 nM hPK-M2 and 1 uM of LDH) was added. Plates were immediately placed in ViewLux (Perkin Elmer) and NADH fluorescence was determined at 30 second exposure intervals for between 3 and 6 minutes. Data were normalized to the uninhibited and EC100 activation using known activators such as fructose-bis-phosphate.
As for `O=S(=O)(c1ccc2ccccc2c1)N1CCN(S(=O)(=O)c2c(F)cccc2F)CC1`, the Potency was 8.91 µM (active) and 158 nM (active).
The same measure, in the same setting: the same measure for `O=S(=O)(c1ccccc1)N1CCN(S(=O)(=O)c2ccc3c(c2)OCCO3)CC1`: 447 nM (active).
The same measure, in the same setting: with `COc1cc(F)c(S(=O)(=O)N2CCN(S(=O)(=O)c3cccc(NC(C)=O)c3)CC2)c(F)c1` the figure was 1030 nM (active); with `CCCc1cc(F)c(S(=O)(=O)N2CCN(S(=O)(=O)c3ccc4c(c3)OCCO4)CC2)cc1F`, 8910 nM (active).
Same read-out and setting: the same measure for `O=S(=O)(c1cccc(O)c1)N1CCN(S(=O)(=O)c2c(F)cccc2F)CC1`: 183 nM (active).
Take `CCNc1cccc(S(=O)(=O)N2CCN(S(=O)(=O)c3ccc4c(c3)OCCO4)CC2)c1`: the “activation” value is 2.57% (inactive).
With `Nc1cc(S(=O)(=O)N2CCN(S(=O)(=O)c3ccc4c(c3)OCCO4)CC2)ccn1`, the “activation” value is 8.04% (inactive).
With `COc1ccc(Cn2ncc3c4sc(C)cc4n(C)c3c2=O)cc1F`, the Potency was 1120 nM (active).
As for `Cc1ccc(Cn2ncc3c4sc(C)cc4n(C)c3c2=O)c(C)c1`, the Potency is 1780 nM (active).
Consider `COc1cc(F)c(S(=O)(=O)N2CCN(S(=O)(=O)c3cccs3)CC2)c(F)c1`, for which the Potency was 51.7 nM (active).
In the case of `C=Cc1cc(F)c(S(=O)(=O)N2CCN(S(=O)(=O)c3ccc4c(c3)OCCO4)CC2)cc1F`, the Potency is 2000 nM (active).
Still for that read-out and setting: the same measure for `Cn1c2cc(C#N)sc2c2cnn(Cc3ccccc3F)c(=O)c21`: 355 nM (active); for `CCn1c2cc(C)sc2c2cnn(Cc3ccccc3F)c(=O)c21`: 5010 nM (active).
Still for that read-out and setting: the same measure for `Cn1c2ccsc2c2cnn(Cc3ccccc3F)c(=O)c21`: 2510 nM (active); for `Cc1cc2c(s1)c1cnn(Cc3ccc(F)cc3)c(=O)c1n2C`: 251 nM (active).
On to `Cc1cc2c(s1)c1cnn(Cc3ccc(C(C)C)cc3)c(=O)c1n2C`, for which the Potency was 4470 nM (active).
On the same count and under the same terms, with `C[C@H]1CN(S(=O)(=O)c2c(F)cccc2F)CCN1S(=O)(=O)c1ccc2c(c1)OCCO2` the figure was 5010 nM (active).
The same measure, in the same setting: with `O=S(=O)(c1ccc2c(c1)OCCO2)N1CCN(S(=O)(=O)c2c(F)cccc2F)CC1` the figure was 1 µM (active) and 562 nM (active).
On the same count and under the same terms, the same measure for `CC(=O)Nc1cccc(S(=O)(=O)N2CCCN(S(=O)(=O)c3ccc4c(c3)OCCO4)CC2)c1`: 819 nM (active); for `Cc1cc2c(s1)c1cnn(Cc3cc(C(F)(F)F)cc(Cl)c3F)c(=O)c1n2C`: 562 nM (active).
For the molecule `O=S(=O)(c1ccc2c(c1)OCCO2)N1CCN(S(=O)(=O)c2cccc[n+]2[O-])CC1`, the Potency is 4470 nM (active).
Same read-out and setting: with `O=S(=O)(c1ccc2c(c1)OCO2)N1CCN(S(=O)(=O)c2c(F)cccc2F)CC1` the figure was 708 nM (active); with `COC(=O)c1cc(F)c(S(=O)(=O)N2CCN(S(=O)(=O)c3ccc4c(c3)OCCO4)CC2)cc1F`, 355 nM (active).
Still for that read-out and setting: the same measure for `O=S(=O)(c1ccc2c(c1)OCCO2)N1CCCN(S(=O)(=O)c2c(F)cccc2F)CC1`: 891 nM (active); for `COc1ccc(S(=O)(=O)N2CCN(S(=O)(=O)c3ccc(OC)cc3)CC2)cc1`: 398 nM (active) and 282 nM (active); for `COc1cc(F)c(S(=O)(=O)N2CCCN(S(=O)(=O)c3ccc(N)cc3)CC2)c(F)c1`: 1300 nM (active).
Still for that read-out and setting: the same measure for `CN1CCOc2ccc(S(=O)(=O)N3CCN(S(=O)(=O)c4c(F)cccc4F)CC3)cc21`: 3.55 µM (active) and 708 nM (active); for `O=S(=O)(c1ccc2c(c1)OCCO2)N1CCN(S(=O)(=O)c2ccc3c(c2)OCCO3)CC1`: 398 nM (active).
On to `O=S(=O)(c1ccc2c(c1)OCCO2)N1CCN(S(=O)(=O)c2ccc(F)cc2F)CC1`, for which the Potency was 501 nM (active).
Still for that read-out and setting: the same measure for `CC(O)c1cc2c(s1)c1cnn(Cc3ccccc3F)c(=O)c1n2C` (stereo not given): 398 nM (active); for `Cc1cc2c(s1)c1cnn(Cc3ccc(C(F)(F)F)cc3)c(=O)c1n2C`: 2240 nM (active).
As to `COc1ccc(Cn2ncc3c4sc(C)cc4n(C)c3c2=O)cc1`, the Potency is 199 nM (active).
On the same count and under the same terms, the same measure for `Cn1c2cc(S(C)(=O)=O)sc2c2cnn(Cc3ccccc3F)c(=O)c21`: 447 nM (active).
On to `CNc1cccc(S(=O)(=O)N2CCN(S(=O)(=O)c3ccc4c(c3)OCCO4)CC2)c1`, for which the “activation” value was 17.9% (inactive).
On to `Cn1ccc2cc(S(=O)(=O)N3CCN(S(=O)(=O)c4c(F)cccc4F)CC3)ccc21`, for which the Potency was 1410 nM (active).
For the molecule `CC(=O)Nc1ccc(S(=O)(=O)N2CCCN(S(=O)(=O)c3ccc4c(c3)OCCO4)CC2)cc1`, the Potency is 2590 nM (active).
For the molecule `Cc1cc2c(s1)c1cnn(Cc3cccc(F)c3)c(=O)c1n2C`, the Potency was 1260 nM (active).
`O=S(=O)(NCCNS(=O)(=O)c1c(F)cccc1F)c1ccc2c(c1)OCCO2`: the “activation” value was 25.3% (inactive).
`O=S(=O)(c1ccc2c(c1)OCCO2)N1CCN(S(=O)(=O)c2cc(F)c(F)cc2F)CC1`: the Potency was 562 nM (active).
The same measure, in the same setting: with `COc1ccc(S(=O)(=O)N2CCN(S(=O)(=O)c3c(F)cccc3F)CC2)cc1` the entry was “inactive and 141 nM (active)”.

(Values after PubChem BioAssay AID1540 (National Center for Advancing Translational Sciences (NCATS), 2009).)
